High-throughput results as filed in PubChem BioAssay.
This is a sample that favours compounds with a hit; in the whole collection about 21% have one here.
Cycloheximide cs = counter-screen for Shiga toxin inhibitors: cycloheximide protein synthesis inhibition. max response, %. actives 12% (n = 300,000). cell reporter, cycloheximide protein synthesis inhibition counterscreen. AID 2314; in the data active means max response mostly above about 13%, no sharp cut-off; inactive means mostly below about 14%; further: read at 38.3 µM for the half of the compounds with a filed dose; 0% is about no effect
Pf growth 96h = P. falciparum growth inhibition at 96 hour, primary screen for plastid delayed-death inhibitors. P. falciparum luciferase reporter growth, 96 h. Potency, µM (titrated, usually from 28.7 µM), for the others: at the highest dose activity change, negative = inhibition, usual class: inhibitors. actives 6.9% (n = 320,000); further: potency means the concentration at half of the fitted maximal effect; on the % scale 0 is the no-effect control and ±100 the full control effect
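P. falciparum expressing integrated firefly luciferase, in erythrocytes at 2% hematocrit, 0.05% parasitemia, incubated with compounds 96 h at 37 C, 5% CO2. Growth inhibition read as loss of luminescence; two-generation exposure targets delayed-death apicoplast inhibitors.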
Shiga inhibitor = Shiga toxin inhibition | Vero cells, Shiga toxin protein synthesis inhibition reporter | inhibition, % at 38.7 µM | actives 9.2% (n = 290,000) | AID 2315; in the data active means inhibition mostly above about 28%, no sharp cut-off; inactive means mostly below about 43%; further: 0% is about no effect
Pf growth 48h = P. falciparum growth inhibition at 48 hours (one generation); Potency, µM (doses to about 28.7 µM), without a hit: top-dose activity change, negative = inhibition, actives largely listed as inhibitors; actives 5.9% (n = 310,000); P. falciparum luciferase growth in erythrocytes, 48 h; further: potency means the concentration at half of the fitted maximal effect; on the % scale 0 is the no-effect control and ±100 the full control effect
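Compounds are pin-transferred into medium, infected erythrocytes (2% hematocrit, 0.1% parasitemia final) are added, and plates sit one parasite generation at 37 C in 5% CO2. Detection reagent is then added and luminescence measured.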
NS1 inh = inhibitors of influenza NS1 protein function. Potency, µM (doses to about 46.1 µM), without a hit: top-dose activity, positive = more growth. actives 0.4% (n = 270,000); calls by dose curve; further: potency means the concentration at half of the fitted maximal effect; actives are rising curves; nearly all actives have a fitted effect of over 50% in size
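A cell-based growth assay was used: compounds that relieve NS1-induced slow growth of budding yeast raise OD600. Assay medium was yeast nitrogen base with ammonium sulphate and -URA supplement, pH 6.0, with 2% galactose.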
An asterisk follows results filed as active; i = inactive; u = inconclusive; x = not tested or not shown; + = active, no number. Unless noted, the call rests on the fitted dose curve; in most records, active means well fitted inhibition curve with a large enough effect; inconclusive means small, poorly fitted or top-dose-only effect, or another doubt; inactive means no such curve, though single readings can be large or run the other way.

SMILES	Cycloheximide cs	Pf growth 96h	Shiga inhibitor	Pf growth 48h	NS1 inh
CCOc1ccccc1C(=O)Nc1ccc(NC(=O)c2ccccc2)cc1	6.7	13.3%	x	22.4%	u
CN(C)CCCNC(=O)c1ccc(-c2nc(-c3ccc(Cl)cc3)cs2)cc1	-10.1	1.47µM*	-18.5	2.62µM*	-129.9%
CN(C)CCN(C(=O)c1cccc(N2C(=O)CCC2=O)c1)c1nc2ccc(Br)cc2s1	13.0*	5.8%	35.2	-26.9%	4.4%
COc1ccc(C(=O)N/N=C/c2ccc(OC(=O)c3cccc4ccccc34)c([N+](=O)[O-])c2)cc1	17.0	9.28µM*	16.6	30.2%	3.8%
C/C(=N\Nc1ccc(F)cc1)c1ccncc1	24.1*	6.3%	33.7	20.7%	-17.9%
COc1cc(NC(=O)CN2C(=O)COc3ccc(S(=O)(=O)N4CCOCC4)cc32)cc(OC)c1	9.8	-0.6%	-2.3	-8.7%	-5.0%
CCc1ccc(NC(=O)Cc2ccc(-n3cccc3)cc2)cc1	-5.9	2.08µM*	-1.7	20.1%	15.8%
Cc1ccc2cc(C(c3nnnn3C3CCCC3)N3CCN(c4ccccc4)CC3)c(=O)[nH]c2c1 (stereo not given)	-3.4	u	-3.6	u	12.6%
Cc1ccc(Cn2c(SC(C)C(N)=O)nc3ccccc3c2=O)cc1 (stereo not given)	-0.3	u	-5.2	u	x
Cc1ccnc(NC(=O)c2ccc(NS(=O)(=O)/C=C/c3ccccc3)cc2)c1	x	-16.4%	x	21.8%	x
Cc1ccc(-n2nc(C)c(=O)c(-c3ccccc3)c2NC(=O)C(C)C)cc1	-1.4	25.8%	-5.5	3.3%	-47.6%
O=C(Nc1nnc(-c2ccco2)o1)c1ccc(S(=O)(=O)N2CCCC2)cc1	7.3	u	30.0	11.7µM*	x
COc1ccccc1Nc1nc(N)nc(CSc2nc(C)cc(C)n2)n1	6.3	x	-19.6	-39.3%	-15.4%
CCOC(=O)C1CCN(C(=O)CN(c2ccc3c(c2)OCCO3)S(=O)(=O)c2ccccc2)CC1	x	-1.6%	x	u	x
OC(c1ccc(F)cc1)C(CN1CCOCC1)c1ccccc1 (stereo not given)	-8.0	10.4µM*	-4.2	11.7µM*	1.7%
CN(C1CCCCC1)S(=O)(=O)c1cccc(C(=O)OCC(=O)NC2CCCc3ccccc32)c1 (stereo not given)	-3.1	6.9%	-3.7	-7.7%	6.5%
O=C(O)c1ccc(N/N=C/c2ccc(F)c(F)c2)cc1	15.4*	174.4%	35.0	258.2%	-31.0%
CCOC(=O)/C(=N\Nc1ccccc1Cl)N1CCN(Cc2ccccc2)CC1	20.5*	u	-13.1	-24.6%	-25.1%
O=C(Nc1cc(Cl)ccc1Cl)c1noc2c1CCCC2	1.5	8.1%	-1.6	20.6%	u
COc1ccc(CCNC(=O)c2cc(C(=O)c3cc(Cl)ccc3O)cn(CCc3ccc(OC)cc3)c2=O)cc1	13.1	0.522µM*	15.5	1.65µM*	0.8%
COc1ccc(Cc2n[nH]c(=S)n2C)cc1Br	8.9	1.0%	16.6	25.1%	2.6%
COc1cc(/C=N/NC(=O)c2cccc([N+](=O)[O-])c2)ccc1OCc1ccccc1	2.3	9.28µM*	-16.0	16.5µM*	17.5%
Cc1oc2cc3oc(=O)c(CCC(=O)N(C)CC(=O)O)c(C)c3cc2c1C	0.2	85.5%	-5.3	46.4%	2.7%
O=C(NNC(=S)Nc1ccc(Br)cc1)c1ccccc1Br	11.1	9.28µM*	71.7	46.1%	-28.2%
CC(C)C(=O)Nc1cccc(NC(=S)NC(=O)c2cccs2)c1	32.5*	30.8%	75.3*	99.4%	11.8%
SMILES	Cycloheximide cs	Pf growth 96h	Shiga inhibitor	Pf growth 48h	NS1 inh
C=CCN(CC=C)S(=O)(=O)c1ccc(NC(=S)NC(=O)c2ccco2)cc1	4.9	x	34.3	u	10.0%
CC(SC1=NCCS1)C(=O)Nc1nnc(-c2ccc(Br)cc2)s1 (stereo not given)	20.6*	u	37.7*	-19.5%	-5.7%
CC(C)CC(=O)N1CCN(S(=O)(=O)c2ccc(Cl)cc2)CC1	-0.4	u	-8.9	-3.6%	-1.1%
Cc1cc2cc(CCNC(=O)C3c4ccccc4Oc4ccccc43)c(=O)[nH]c2cc1C	-4.9	-15.5%	-16.4	7.4%	10.3%
CSc1nc2nc(-c3ccccc3)cc(C(F)(F)F)n2n1	13.3	1.2%	-20.3	4.15µM*	-1.5%
CCC1CCCCN1C(=O)COC(=O)c1n[nH]c2ccccc12 (stereo not given)	19.2*	x	-2.8	51.3%	-2.0%
CCN1C(=O)C(CC(=O)Nc2ccc(F)cc2)N(Cc2cccs2)C1=S (stereo not given)	-5.9	0.0%	2.9	10.4µM*	1.5%
C/C(NC1CCCCC1)=C(/C#N)C(=O)NCCN1CCOCC1	-3.5	-10.4%	-1.9	3.9%	-1.0%
CC1CC(C)(C)NC(=S)N1CCCC(=O)N1CCN(c2ccc(F)cc2)CC1 (stereo not given)	-2.7	27.3%	-0.8	u	-1.0%
COc1ccccc1C(=O)NC(=O)COC(=O)c1cccc(OC(F)F)c1	x	5.4%	x	-17.5%	x
COc1ccc(CNC(=O)CN2CCN(S(=O)(=O)c3cccs3)CC2)cc1OC	0.9	9.3%	13.5	8.9%	x
O=C(NCCc1cn2ccccc2n1)c1ccc(Br)o1	-2.7	-15.3%	-1.2	3.9%	0.4%
CCC(C)Sc1cccc(-c2nc3ccc(C)cn3c2NCc2ccccc2)c1 (stereo not given)	x	13.1µM*	x	3.29µM*	x
CC1Cc2ccccc2N1C(=O)CCNS(=O)(=O)c1cccc2nsnc12 (stereo not given)	-2.6	2.62µM*	-7.3	-11.4%	5.1%
COc1ccc(Nc2ccc(S(=O)(=O)N3CCCCC3)cc2[N+](=O)[O-])cc1OC	-2.7	13.1µM*	-4.9	u	u
Cc1ccc(-c2c[n+](CC(=O)Nc3cc(=O)n(C)c(=O)n3C)c3n2CCC3)cc1	0.5	1.17µM*	-30.4	4.15µM*	22.0%
COc1ccc(/C=C/C(=O)O)cc1S(=O)(=O)N1CCC(C)CC1	0.6	19.2%	4.2	10.3%	2.8%
O=c1c2sc(-c3ccccc3)cc2nc2n1CCCCC2	53.4*	i	55.6*	300.0%	-35.5%
O=C(NNC(=O)c1cccc2ccccc12)c1ccco1	3.4	5.5%	-12.8	3.9%	2.5%
